Test [1] can be described thus: p53 stabilisation in HPV-positive human cells, imaging, p53-positive nuclei imaging, 24 h, 48 h (AID 1508601). The conditions noted are these: 24/48 h.
Test [2] addresses Cellular tumor antigen p53 (Homo sapiens) (UniProt P04637). The description is as above. To be noted: 24/48 h, stronger effect = higher value.
The mark [3] stands for this setting: measured here: cell number at 24 h, Library stock concentration: 3.33 mM.
[4] abbreviates: measured here: cell number at 48 h, Library stock concentration: 3.33 mM.
Setting [5] is: Library stock concentration: 3.33 mM.
[6] abbreviates: measured here: p53 positive nuclei at 24 h, Library stock concentration: 3.33 mM.
Where [7] appears, read: measured here: cell number at 24 h, Library stock concentration: 80 uM.
The mark [8] stands for this setting: measured here: cell number at 24 h, Library stock concentration: 400 uM.
Where [9] appears, read: measured here: cell number at 24 h, Library stock concentration: 2 mM.
Where [10] appears, read: measured here: cell number at 24 h, Library stock concentration: 10 mM.
Where [11] appears, read: measured here: cell number at 48 h, Library stock concentration: 80 uM.
Where [12] appears, read: measured here: cell number at 48 h, Library stock concentration: 400 uM.
Setting [13] is: measured here: cell number at 48 h, Library stock concentration: 2 mM.
Setting [14] is: measured here: cell number at 48 h, Library stock concentration: 10 mM.
[15] abbreviates: Library stock concentration: 80 uM.
Setting [16] is: Library stock concentration: 400 uM.
Where [17] appears, read: Library stock concentration: 2 mM.
Setting [18] is: Library stock concentration: 10 mM.
[19] abbreviates: measured here: p53 positive nuclei at 24 h, Library stock concentration: 80 uM.
Where [20] appears, read: measured here: p53 positive nuclei at 24 h, Library stock concentration: 400 uM.
Where [21] appears, read: measured here: p53 positive nuclei at 24 h, Library stock concentration: 2 mM.
Where [22] appears, read: measured here: p53 positive nuclei at 24 h, Library stock concentration: 10 mM.
Where [23] appears, read: measured here: cell number at 24 h, concentration not given here.
[24] abbreviates: measured here: cell number at 48 h, concentration not given here.
Setting [25] is: measured here: p53 positive nuclei at 24 h, concentration not given here.

Hit rate of the full screen: of about 5,700 compounds, about 85 (1%) were called active. This is one part of a sample in which actives are shown more often than they occur. Rule as the data show it: active = p53-positive nuclei above about 36% (passing the limit was not always enough); inactive = the rest.

Drawing on PubChem BioAssay AID1508601 (ICCB-Longwood Screening Facility, Harvard Medical School, 2020), this text covers nuclei count, normalised and p53-positive nuclei, normalised for 7 molecules.

Sequence of Cellular tumor antigen p53 (Homo sapiens) (P04637 whole entry, looked up): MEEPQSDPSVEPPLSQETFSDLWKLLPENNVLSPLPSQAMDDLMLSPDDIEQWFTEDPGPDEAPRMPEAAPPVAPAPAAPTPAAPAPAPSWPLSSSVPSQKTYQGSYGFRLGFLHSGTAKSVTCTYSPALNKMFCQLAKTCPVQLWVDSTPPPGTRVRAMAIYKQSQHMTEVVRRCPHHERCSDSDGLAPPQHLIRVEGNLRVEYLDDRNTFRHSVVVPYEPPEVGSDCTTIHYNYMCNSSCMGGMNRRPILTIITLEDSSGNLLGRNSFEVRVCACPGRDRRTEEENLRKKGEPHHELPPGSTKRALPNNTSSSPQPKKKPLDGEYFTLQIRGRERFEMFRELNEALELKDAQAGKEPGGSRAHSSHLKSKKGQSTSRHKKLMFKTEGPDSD

With `O=c1[nH]c2ccc(Cl)cc2c(NC2CN3CCC2CC3)c1-c1nc2ccccc2[nH]1` (stereo not drawn), the nuclei count, normalised in test [1] (setting [3]) is 52.7%; in test [1] (setting [4]), 33.7%. The p53-positive nuclei, normalised in test [2] (setting [5]) was 34% (inactive); in test [2] (setting [6]), 8.33%.
Turning to `C[C@]12C=CC(=O)C=C1CC[C@@H]1[C@@H]2CC[C@]2(C)OC(=O)CC[C@@H]12`, the nuclei count, normalised in test [1] (setting [7]) amounted to 87.6%; in test [1] (setting [8]) it was 90.3%; in test [1] (setting [9]), 93%; in test [1] (setting [10]) it was 89.5%; in test [1] (setting [11]), 95.1%; in test [1] (setting [12]) it was 95%. The nuclei count, normalised in test [1] (setting [13]) came to 99.5%; in test [1] (setting [14]), 97.4%. The p53-positive nuclei, normalised in test [2] (setting [15]) is -0.0445% (inactive); in test [2] (setting [16]), 0.096% (inactive); in test [2] (setting [17]) it was -0.0494% (inactive); in test [2] (setting [18]) it was -0.00393% (inactive); in test [2] (setting [19]), -0.0455%; in test [2] (setting [20]), 0.101%. Moreover, the results for the p53-positive nuclei, normalised in test [2] (setting [21]) and in test [2] (setting [22]) were 0.166% and -0.0487%, respectively.
`O=C1C(=O)c2cccc3cccc1c23`: the nuclei count, normalised amounted to 115% in test [1] (setting [7]); 118% in test [1] (setting [8]); 118% in test [1] (setting [9]); 109% in test [1] (setting [10]); 119% in test [1] (setting [11]); 112% in test [1] (setting [12]). Besides, the nuclei count, normalised in test [1] (setting [13]) and in test [1] (setting [14]) was 115% in each case. The p53-positive nuclei, normalised in test [2] (setting [15]) was 0.0597% (inactive); in test [2] (setting [16]), 0.0621% (inactive); in test [2] (setting [17]), 0.165% (inactive); in test [2] (setting [18]) it was 0.252% (inactive); in test [2] (setting [19]), -0.0696%; in test [2] (setting [20]), -0.0154%. In addition, the figures for the p53-positive nuclei, normalised in test [2] (setting [21]) and in test [2] (setting [22]) were 0.208% and 0.327%, respectively.
Consider `CC1=CC(=O)c2c(O)cccc2C1=O`, for which the nuclei count, normalised in test [1] (measured here: cell number at 24 h, Library stock concentration: 500 nM) came to 119%; in test [1] (measured here: cell number at 24 h, Library stock concentration: 1.5 uM), 116%; in test [1] (measured here: cell number at 24 h, Library stock concentration: 4.6 uM), 126%; in test [1] (measured here: cell number at 24 h, Library stock concentration: 13.7 uM), 115%; in test [1] (measured here: cell number at 24 h, Library stock concentration: 41 uM), 118%; in test [1] (measured here: cell number at 24 h, Library stock concentration: 123 uM), 108%. For the same molecule, the nuclei count, normalised in test [1] (measured here: cell number at 24 h, Library stock concentration: 370 uM) was 94.6%; in test [1] (measured here: cell number at 24 h, Library stock concentration: 1.111 mM) it was 55.5%; in test [1] (measured here: cell number at 24 h, Library stock concentration: 3.333 mM), 48.6%; in test [1] (setting [10]) it was 49%; in test [1] (measured here: cell number at 48 h, Library stock concentration: 500 nM) it was 113%; in test [1] (measured here: cell number at 48 h, Library stock concentration: 1.5 uM) it was 115%. Also, the nuclei count, normalised in test [1] (measured here: cell number at 48 h, Library stock concentration: 4.6 uM) was found to be 120%; in test [1] (measured here: cell number at 48 h, Library stock concentration: 13.7 uM), 115%; in test [1] (measured here: cell number at 48 h, Library stock concentration: 41 uM), 118%; in test [1] (measured here: cell number at 48 h, Library stock concentration: 123 uM) it was 111%; in test [1] (measured here: cell number at 48 h, Library stock concentration: 370 uM), 102%; in test [1] (measured here: cell number at 48 h, Library stock concentration: 1.111 mM), 32.4%. In addition, the nuclei count, normalised in test [1] (measured here: cell number at 48 h, Library stock concentration: 3.333 mM) is 31.9%; in test [1] (setting [14]), 32.5%. Besides, the p53-positive nuclei, normalised in test [2] (Library stock concentration: 500 nM) is -0.129% (inactive); in test [2] (Library stock concentration: 1.5 uM), -0.0912% (inactive); in test [2] (Library stock concentration: 4.6 uM) it was 0.131% (inactive); in test [2] (Library stock concentration: 13.7 uM) it was -0.0585% (inactive); in test [2] (Library stock concentration: 41 uM), -0.0569% (inactive); in test [2] (Library stock concentration: 123 uM), 0.196% (inactive). The p53-positive nuclei, normalised in test [2] (Library stock concentration: 370 uM) was -0.0821% (inactive); in test [2] (Library stock concentration: 1.111 mM), 48.3% (active); in test [2] (Library stock concentration: 3.333 mM), 2.14% (inactive); in test [2] (setting [18]) it was -0.248% (inactive); in test [2] (measured here: p53 positive nuclei at 24 h, Library stock concentration: 500 nM) it was 0.0252%; in test [2] (measured here: p53 positive nuclei at 24 h, Library stock concentration: 1.5 uM), 0.031%. Besides, the p53-positive nuclei, normalised was -0.0368% in test [2] (measured here: p53 positive nuclei at 24 h, Library stock concentration: 4.6 uM); 0.0863% in test [2] (measured here: p53 positive nuclei at 24 h, Library stock concentration: 13.7 uM); -0.027% in test [2] (measured here: p53 positive nuclei at 24 h, Library stock concentration: 41 uM); 0.171% in test [2] (measured here: p53 positive nuclei at 24 h, Library stock concentration: 123 uM); 0.0792% in test [2] (measured here: p53 positive nuclei at 24 h, Library stock concentration: 370 uM); 61.6% in test [2] (measured here: p53 positive nuclei at 24 h, Library stock concentration: 1.111 mM). Moreover, the p53-positive nuclei, normalised in test [2] (measured here: p53 positive nuclei at 24 h, Library stock concentration: 3.333 mM) was 3.81%; in test [2] (setting [22]), -0.148%.
Consider `O=C1c2ccccc2C(=O)c2ccccc21`, for which the nuclei count, normalised in test [1] (setting [23]) was 102%; in test [1] (setting [24]), 96.8%. Besides, the values for the p53-positive nuclei, normalised in test [2] (concentration not given here) and in test [2] (setting [25]) were -0.00139% (inactive) and -0.102%, respectively.
As for `C[C@]12NC(Cc3ccccc31)c1ccccc12`, the nuclei count, normalised in test [1] (setting [3]) turned out to be 121%; in test [1] (setting [4]), 112%. Also, the values for the p53-positive nuclei, normalised in test [2] (setting [5]) and in test [2] (setting [6]) were -0.107% (inactive) and -0.588%, respectively.
For `CCCCC/C=C\C/C=C\C/C=C\C/C=C\CCCC(=O)NCCF`, the nuclei count, normalised came out at 90.3% in test [1] (setting [23]) and 90.8% in test [1] (setting [24]). Further, the p53-positive nuclei, normalised was 0.105% (inactive) in test [2] (concentration not given here) and -0.0127% in test [2] (setting [25]).
